Assay outcomes from PubChem.
Shown are actives, neighbours in structure and some others; about 11% of the full set was active somewhere.
Pf growth 96h – P. falciparum growth inhibition at 96 hours; AID 504834; P. falciparum luciferase reporter growth, 96 h; actives 6.9% (n = 320,000); Potency, µM (highest dose often 28.7 µM), for the others: at the top dose activity change, negative = inhibition, hits mostly inhibitors
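Plates of compound plus infected erythrocytes (2% hematocrit, 0.05% parasitemia final) incubate 96 hours, 37 C, 5% CO2. Detection reagent added; reduced luminescence from the parasites' luciferase reporter flags inhibition.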
AMA1-RON2 inh – inhibitors of Plasmodium falciparum AMA1-RON2 interaction; actives 0.2% (n = 360,000); AlphaScreen AMA1-biotinylated RON2 peptide binding; Potency, µM (titrated, usually from 58.2 µM), for inactives: at the highest dose activity change, negative = inhibition, usual class: inhibitors; AID 720542;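 also: 0% = vehicle wells and -100% = peptide control; nearly all actives have a fitted effect of over 45% in size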
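AMA1 (3D7) with his tag at 25 nM final met compounds first, then biotinylated RON2 peptide at 25 nM; detection used donor plus acceptor beads, 10 µg/mL apiece, read by AlphaScreen after 30 min at room temperature.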
HCV inhibitor – HCV inhibition; actives 3.4% (n = 340,000); AID 651820; Huh7.5.1 HCVcc-Cre infection, luciferase reporter, 44 h; Potency, µM (series often up to 41.8 µM), inactives show at the top dose activity change, negative = inhibition, actives largely listed as inhibitors
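A cell-based infection assay in which seeded cells (1,000 per well) receive test compound after 4 h, are inoculated with HCVcc-Cre at approximately 0.5 moi, and are incubated 44 h before luminescence detection.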
Pf growth 48h – P. falciparum growth inhibition at 48 hours (one generation); P. falciparum luciferase growth in erythrocytes, 48 h; Potency, µM (series often up to 28.7 µM), inactives show at the highest dose activity change, negative = inhibition, hits mostly inhibitors; actives 5.9% (n = 310,000)
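Luciferase-expressing parasites in RBCs, 2% Hct / 0.1% parasitemia final; RPMI 1640 + 0.5% Albumax; 37 C, 5% CO2, one generation; luminescence read-out, lower signal = inhibition.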
Active calls of the source: *; ? = inconclusive; / = not tested or not shown; ! = not active in a repeat; [ ] = remark or other dose. Calls follow the shape of the dose curve; as a rule, active = well fitted curve in the direction sought with a large enough effect; inconclusive = small, poorly fitted or top-dose-only effect, or another doubt; inactive = no such curve, though single readings can be large; an effect the other way counts as inactive or inconclusive. Unless noted, % is scaled to controls: 0 for no effect and ±100 for the full control effect; potency is read from the fitted curve at half-maximal effect.

SMILES	Pf growth 96h	AMA1-RON2 inh	HCV inhibitor	Pf growth 48h
O=C(c1ccc(F)cc1Cl)N1CCN(CCc2ccccc2)CC1	8.3µM*	10%	7%	5%
O=C(CSc1nnc(COc2ccccc2Cl)o1)NC(=O)NCc1ccco1	?	16%	5%	-6%
O=S(=O)([N-]c1nc2ccccc2nc1-[n+]1ccc(-c2ccncc2)cc1)c1ccccc1	?	7%	16%	?
CCSc1nc(N)c2c3c(sc2n1)CN(C)CC3	?	/	0%	?
Cc1ccc(C)c(OCc2ccc(C(=O)Nc3ccc([N+](=O)[O-])cn3)o2)c1	-40%	-5%	2.5µM*	?
COc1ccc(NC(=O)CN(C)C(=O)CNC(=O)Cc2cccc3ccccc23)cc1	-1%	-13%	0%	0%
CC(C)c1ccc(CN2CCC(Oc3ccc(C(=O)N4CCCC4)cc3)CC2)cc1	-31%	-12%	?	6.6µM*
Cc1c(C(=O)N2CCCC(C)(C(=O)NS(=O)(=O)C3CC3)C2)oc2ccccc12 (stereo not given)	/	-1%	/	/
COc1ccc(C2CN=NC2C(=O)c2ccccc2)cc1 (stereo not given)	9.3µM*	-9%	-26%	15µM*
COc1cccc(CNC(=O)[C@@H]2CCCN2C(=O)[C@H]2CCCCN2S(=O)(=O)c2ccc(OC)c(C)c2)c1	/	-2%	/	/
CCCc1ccc(C(O)c2ncc(-c3ccccc3F)[nH]2)cc1 (stereo not given)	/	-7%	/	/
COc1ccc(S(=O)(=O)N2Cc3ccccc3CC2C(=O)Nc2nccs2)cc1 (stereo not given)	188%	28%	-12%	168%
Cc1ccc(Cn2cccc(NS(C)(=O)=O)c2=O)cc1	68%	-2%	-9%	3%
CC(C)(C)c1ccc(OCC(=O)O)cc1	25%	-1%	15%	?
N#CC(C(=O)Nc1cccc(Cl)c1)=C1Nc2ccccc2N1	-12%	-5%	?	15%
Cc1ccc(-n2c(NN)nc3ccccc3c2=O)c(C)c1	9.3µM*	31%	-10%	?
CCCn1c(O)c(/C=C2\C=NN=C2c2ccccc2)sc1=S	?	-17%	10µM*	31%
Cc1cccc(NC(=O)CSc2nc(=O)n(CCCN3CCOCC3)c3c2CCCC3)c1C	/	-8%	/	/
CC(C)N1CCN(Cc2c[nH]c3ccccc23)CC1CCO (stereo not given)	1%	7%	8%	18%
CC(CCc1ccccc1)NC(=O)C1CCN(S(=O)(=O)c2ccc(F)cc2)CC1 (stereo not given)	?	10%	?	-15%
Cc1cc(Cl)ccc1NC(=S)N(CCCN1CCOCC1)Cc1cccs1	12µM*	-23%	-3%	?
CSc1nc2c(c(=O)[nH]1)C(c1cccc(Br)c1)CC(=O)N2 (stereo not given)	-7%	13%	0%	24%
O=C(COc1ccc(S(=O)(=O)N2CCCCC2)cc1)N1CCCCCC1	13µM*	0%	-10%	?
CCNC(=O)CP(=O)(c1ccccc1)c1ccccc1	8.3µM*	6%	-5%	-2%
CCCn1nc(NS(=O)(=O)c2cccc3nonc23)c2cc3cccc(C)c3nc21	?	-11%	3%	4%
SMILES	Pf growth 96h	AMA1-RON2 inh	HCV inhibitor	Pf growth 48h
ONC(=Nc1ccc(Cl)cc1)c1ccccc1	55%	-3%	4%	54%
Nc1c(C(=O)NCCN2CCOCC2)c2nc3ccccc3nc2n1CCc1ccccc1F	13µM*	46%	?	?
CCCCCOC(=O)Cc1c(C)nc(-c2ccccc2)[nH]c1=O	?	-5%	23%	1.9µM*
O=C1CCc2cc(S(=O)(=O)Nc3ccccc3F)cc3c2N1CCC3	53%	0%	11%	2%
O=C(Nc1nccs1)c1cc(-c2ccccc2)nc2ccccc12	3.3µM*	55%	?	2.6µM*
CC(=O)c1ccccc1OCC(=O)Nc1cccc(S(=O)(=O)N2CCCC2)c1	?	3%	-28%	?
CCc1ccc(NC(=O)[C@@H](NC(=O)[C@@H]2Cc3ccccc3CN2)C(C)CC)cc1 (stereo not given in full)	?	10%	-6%	7.4µM*
CCOC(=O)C(C)(C)N(Cc1ccccc1C)S(=O)(=O)c1ccc(Cl)c([N+](=O)[O-])c1	2.6µM*	-5%[11.6 µM]	?	?
Cc1cc(C)c(-c2csc(NC(=O)C3=NN(c4ccccc4)C(=O)CC3)n2)c(C)c1	9.3µM*	23%	-22%	?
COC(=O)c1ccc(NC(=O)c2cc(-c3ccccn3)nc3ccccc23)cc1	-37%[5.75 µM]	-9%	-2%	16%
COc1ccc(N=Nc2ccc(CO)cc2)cc1	/	?	23%	/
CCc1ccc(C(C(=O)NCc2ccc(OC)cc2)N(CCOC)C(=O)Cc2cccs2)cc1 (stereo not given)	1.5µM*	-4%	-27%	4.1µM*
COC(=O)c1cc(Cl)cc2c(C)c(C3(O)CCCCC3)[nH]c12	42%	-5%	8.9µM*	54%
O=C(C[C@@H]1NS(=O)(=O)OC2CCCCC21)c1ccccc1 (stereo not given in full)	47%	7%	0.28µM*	18%
COc1cccc(/C=N/NC(=O)c2ccc(CN3c4cccc5cccc(c45)S3(=O)=O)cc2)c1	10µM*	-15%	-22%	-16%
COc1ccc(CN(C)CC(=O)Nc2cccc(S(=O)(=O)N3CCCC3)c2)cc1F	/	1%	?	/
Cc1ccc(S(=O)(=O)c2cccc(S(=O)(=O)N3CCCC3)c2)cc1S(=O)(=O)N1CCCC1	87%	12%	16µM*	-34%
Cc1cccc(OCc2ccccc2)n1	/	3%	16%	/
COC(=O)[C@@]1(Cc2ccc(OC)cc2)[C@H]2c3cc(C(=O)N4CCCC4)n(Cc4ccccc4)c3C[C@H]2CN1C(=O)c1ccccc1	/	-16%	/	/
CC(Nc1ccc(Cl)cc1)c1cc(Cl)ccc1O (stereo not given)	13%	2%	3%	9.3µM*
CCN1CCN(CCCNC(=O)c2cc3c(=O)[nH]c4ccccc4c3s2)CC1	10µM*	6%	?	/
COc1ccc(-c2nn(-c3ccccc3)cc2C(=O)OCC(=O)c2ccc(C)c([N+](=O)[O-])c2)cc1	?	-3%	7.1µM*	10µM*
CCN1C(=O)/C(=C\c2ccc3c(c2)OCO3)C(C(=O)OC)=C1C	1.9µM*	-23%	-16%	3%
CSc1cccc(-c2nnc(NC(=O)c3cccc(N4C(=O)CCC4=O)c3)o2)c1	-1%	61%	-13%	3%
COc1ccc(-c2sc3ccccc3c2-c2ccc(O)cc2)cc1	/	5%	?	/
